The results in this text go back to PubChem BioAssay.

The inhibition is the drop in the measured response relative to a control, in per cent.

Structures are written as SMILES. Unmarked numbers belong to inactive results. For some assays here: Entries with a potency or affinity are not part of this list. The source made the active and inactive calls. Unless noted, how the calls were made is not given here.

A short description of assay [1]: antimalarial activity against Dd2 strain (AID 2302;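 active means growth inhibition above 50% at the single 2 µM test dose, taken to imply half-maximal potency below 2 µM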;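 further: 0% = DMSO untreated growth and 100% = chloroquine plus artemisinin killed control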). To be noted: P. falciparum Dd2 in RBCs, LDH growth readout, 72 h; at 2 µM; active compounds read high.
A short description of assay [2]: HepG2 cytotoxicity, primary screen, cytotoxicity control for P. falciparum antimalarial project, cell-based, ATP luminescence (AID 2303;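 active means inhibition above 50%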;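 further: 0% = DMSO wells and 100% = digitonin-killed cells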). To be noted: HepG2 viability, 24-48 h, at 10 µM, active compounds read high.
Assay [3] concerns the target L-lactate dehydrogenase (Plasmodium falciparum (isolate CDC / Honduras)) (UniProt Q27743). Briefly: PfLDH activity inhibition – cell lysate, 3D7 strain, counter-screen for P. falciparum growth inhibition project (AID 2304).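 Further: 0% = vehicle and 100% = reference inhibitor.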 To be noted: P. falciparum 3D7 crude extract, LDH APAD/NBT absorbance; at 2 µM; active compounds read high.
Assay [4] can be described thus: inhibition of 3D7 malaria parasite growth – strain 3D7 (AID 2306).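 Further: 0% = DMSO wells and 100% = chloroquine plus artemisinin control wells.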 The note with it: P. falciparum 3D7 erythrocytic growth, LDH absorbance, 72 h; at 2 µM; active compounds read high.
Assay [5] has as its target Calcium-dependent protein kinase 1 (Plasmodium falciparum (isolate 3D7)) (UniProt P62344). Briefly: PfCDPK1 kinase inhibitors, biochemical, TCAMS library (AID 1159585; cut-off not given, nearly all actives have IC50 up to about 0.98 µM;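 further: inhibitors leave more ATP so luminescence rises with inhibition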). The note with it: recombinant PfCDPK1, Kinase-Glo ATP depletion luminescence.
The target of assay [6] is Plasmodium falciparum protein kinase 6 (PK6, PF3D7_1337100) (UniProt Q8IDW1). Put plainly: PfPK6 kinase inhibitors, biochemical, TCAMS library (AID 1159586). To be noted: recombinant PfPK6, Kinase-Glo ATP depletion luminescence.
Assay [7] has as its target Protein kinase 7 (PK7), Plasmodium falciparum 3D7 (PF3D7_0213400) (UniProt Q7YTF7). Briefly: inhibition of Plasmodium PK7 catalytic activity – biochemical, TCAMS antimalarial set, Kinase-Glo luminescence (AID 1159587). To be noted: recombinant PfPK7, Kinase-Glo ATP depletion luminescence. (In general: Kinase-Glo measures the ATP left after a reaction by luminescence.)
Assay [8] has as its target Calcium-dependent protein kinase 4 (Plasmodium falciparum (isolate 3D7)) (UniProt Q8IBS5). Put plainly: PfCDPK4 kinase inhibitors, biochemical, TCAMS library (AID 1159588; cut-off not given, nearly all actives have IC50 up to about 0.91 µM). The note with it: recombinant PfCDPK4, Kinase-Glo ATP depletion luminescence.

Sequence of Protein kinase 7 (PK7), Plasmodium falciparum 3D7 (PF3D7_0213400) (Q7YTF7 1-343): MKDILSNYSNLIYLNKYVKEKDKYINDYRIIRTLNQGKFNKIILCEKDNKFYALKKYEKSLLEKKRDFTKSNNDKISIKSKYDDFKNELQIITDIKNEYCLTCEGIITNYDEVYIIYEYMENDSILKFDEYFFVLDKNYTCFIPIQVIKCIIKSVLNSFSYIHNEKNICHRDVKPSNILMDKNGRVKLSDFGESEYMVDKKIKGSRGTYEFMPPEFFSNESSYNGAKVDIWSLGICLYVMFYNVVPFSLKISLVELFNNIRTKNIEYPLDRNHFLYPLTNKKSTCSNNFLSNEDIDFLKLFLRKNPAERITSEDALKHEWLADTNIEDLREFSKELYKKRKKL
Sequence of Calcium-dependent protein kinase 1 (Plasmodium falciparum (isolate 3D7)) (P62344 whole entry, looked up): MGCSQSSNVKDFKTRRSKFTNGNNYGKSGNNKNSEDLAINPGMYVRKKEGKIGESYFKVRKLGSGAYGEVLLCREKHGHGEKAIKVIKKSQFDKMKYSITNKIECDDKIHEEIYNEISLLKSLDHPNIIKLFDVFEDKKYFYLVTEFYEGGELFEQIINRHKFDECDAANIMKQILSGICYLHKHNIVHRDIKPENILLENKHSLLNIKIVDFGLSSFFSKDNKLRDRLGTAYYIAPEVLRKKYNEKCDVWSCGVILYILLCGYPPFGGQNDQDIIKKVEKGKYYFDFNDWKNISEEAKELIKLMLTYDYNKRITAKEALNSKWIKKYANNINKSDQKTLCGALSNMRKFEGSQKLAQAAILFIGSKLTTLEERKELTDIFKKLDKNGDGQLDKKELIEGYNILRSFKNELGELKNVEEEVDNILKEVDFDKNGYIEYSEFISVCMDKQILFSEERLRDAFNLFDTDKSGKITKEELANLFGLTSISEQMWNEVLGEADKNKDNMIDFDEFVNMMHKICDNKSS
Sequence of Calcium-dependent protein kinase 4 (Plasmodium falciparum (isolate 3D7)) (Q8IBS5 whole entry, looked up): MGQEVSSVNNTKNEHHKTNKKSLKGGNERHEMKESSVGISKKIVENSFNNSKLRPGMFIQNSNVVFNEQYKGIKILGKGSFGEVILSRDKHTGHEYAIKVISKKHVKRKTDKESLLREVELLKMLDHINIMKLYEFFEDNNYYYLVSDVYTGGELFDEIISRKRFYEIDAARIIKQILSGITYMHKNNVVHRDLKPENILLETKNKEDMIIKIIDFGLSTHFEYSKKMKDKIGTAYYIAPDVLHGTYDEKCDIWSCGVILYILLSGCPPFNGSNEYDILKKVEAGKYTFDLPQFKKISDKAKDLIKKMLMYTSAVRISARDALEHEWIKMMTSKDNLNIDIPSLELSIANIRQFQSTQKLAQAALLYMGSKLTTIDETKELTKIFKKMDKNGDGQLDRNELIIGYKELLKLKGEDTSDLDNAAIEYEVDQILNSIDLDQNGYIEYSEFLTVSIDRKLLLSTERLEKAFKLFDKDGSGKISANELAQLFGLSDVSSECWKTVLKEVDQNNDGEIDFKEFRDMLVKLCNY
Sequence of L-lactate dehydrogenase (Plasmodium falciparum (isolate CDC / Honduras)) (Q27743 whole entry, looked up): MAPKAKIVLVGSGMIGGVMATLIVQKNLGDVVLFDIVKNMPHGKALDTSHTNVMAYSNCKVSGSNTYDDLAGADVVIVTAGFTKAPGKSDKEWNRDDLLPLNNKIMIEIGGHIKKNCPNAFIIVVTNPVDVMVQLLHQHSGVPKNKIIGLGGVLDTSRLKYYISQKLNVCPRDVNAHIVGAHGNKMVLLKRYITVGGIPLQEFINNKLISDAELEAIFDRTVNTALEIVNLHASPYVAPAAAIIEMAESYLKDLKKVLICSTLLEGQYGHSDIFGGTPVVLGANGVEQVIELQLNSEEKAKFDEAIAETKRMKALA
Sequence of Plasmodium falciparum protein kinase 6 (PK6, PF3D7_1337100) (Q8IDW1 1-305): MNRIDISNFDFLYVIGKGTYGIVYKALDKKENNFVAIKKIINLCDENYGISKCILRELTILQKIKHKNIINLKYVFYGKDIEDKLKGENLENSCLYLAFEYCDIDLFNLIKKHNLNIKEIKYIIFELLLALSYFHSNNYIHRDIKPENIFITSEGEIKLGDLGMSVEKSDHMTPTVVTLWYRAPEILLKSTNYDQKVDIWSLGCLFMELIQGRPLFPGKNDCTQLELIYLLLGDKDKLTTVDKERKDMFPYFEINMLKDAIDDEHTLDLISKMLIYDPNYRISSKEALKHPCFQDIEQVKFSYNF

As for `CC(C)c1ccc(O)cc1Nc1ccnc2ccc(C(F)(F)F)cc12`, the growth inhibition in assay [1] was 90% (active); in assay [4], 97% (active). Further, the inhibition in assay [2] is 6%; in assay [3], -6%. The outcome in assay [5], in assay [6], in assay [7] and in assay [8] was inactive.
For the compound `COc1ccc(-c2ccc(NC(=O)c3cccc(C#N)c3)cc2)cc1CN1CCNCC1`, the values for the growth inhibition in assay [1] and in assay [4] were 47% and 101% (active), respectively. The inhibition in assay [2] was 30%; in assay [3], 8%. Further, the result in assay [5], in assay [6], in assay [7] and in assay [8] was inactive.
For `CCOc1ccc2nc(NC(=O)c3csnn3)sc2c1`, the growth inhibition in assay [1] was 98% (active); in assay [4] it was 100% (active). Moreover, the inhibition is 6% in assay [2] and 1% in assay [3]. Moreover, the outcome in assay [5], in assay [6], in assay [7] and in assay [8] was inactive.
Turning to `O=C(NC1CCCCC1)N(Cc1cccc(-c2ccc(CNCCc3ccccc3)cc2)c1)C1CCN(Cc2ccccc2)CC1`, the growth inhibition in assay [1] and in assay [4] was 93% (active) throughout. For the same compound, the inhibition was 61% (active) in assay [2] and 4% in assay [3]. The result in assay [5], in assay [6], in assay [7] and in assay [8] was inactive.
On to `COc1cccc(-c2cc(C(F)(F)F)n3ncc(C(=O)Nc4cc(C)ccc4O)c3n2)c1`, for which the growth inhibition in assay [1] is 99% (active); in assay [4], 98% (active). Also, the inhibition was -4% in assay [2] and 3% in assay [3]. The outcome in assay [5], in assay [6], in assay [7] and in assay [8] was inactive.
On to `Oc1ccc(-c2cncc(NCc3ccc(F)c(F)c3)c2)cc1`, for which the growth inhibition is 80% (active) in assay [1] and 95% (active) in assay [4]. In addition, the inhibition was -14% in assay [2] and -3% in assay [3]. For the same compound, the result in assay [5], in assay [6], in assay [7] and in assay [8] was inactive.
As for `CCc1c(CCNCCCCCCNCCc2ccc(OC)cc2)ccc(OC)c1OC`, the growth inhibition in assay [1] was -1%; in assay [4] it was 98% (active). The inhibition in assay [2] was 16%; in assay [3] it was 8%. Further, the outcome in assay [5], in assay [6], in assay [7] and in assay [8] was inactive.
As to `O=C(NCCCCN1CCC(c2ccc(Br)cc2)CC1)c1ccc(NC(=O)c2ccc(Cl)cc2)cc1`, the growth inhibition is 86% (active) in assay [1] and 100% (active) in assay [4]. Besides, the inhibition was 17% in assay [2] and 0% in assay [3]. Moreover, the outcome in assay [5], in assay [6], in assay [7] and in assay [8] was inactive.
Turning to `CCCC(C)NC(=O)[C@H](Cc1ccccc1)NC(=O)c1ccc(O)c(-c2ccc(OC)cc2)c1` (some centres not stated), the growth inhibition in assay [1] is 1%; in assay [4] it was 85% (active). Further, the inhibition in assay [2] is 12%; in assay [3], 2%. Moreover, the outcome in assay [5], in assay [6], in assay [7] and in assay [8] was inactive.
Consider `CCN1CCc2c1cc(C(=O)N[C@@H](Cc1ccccc1)[C@H](O)CNC(C)(C)c1cccc(C(F)(F)F)c1)cc2N1CCCCS1(=O)=O`, for which the figures for the growth inhibition in assay [1] and in assay [4] were 99% (active) and 100% (active), respectively. For the same compound, the inhibition in assay [2] was 6%; in assay [3] it was -1%. Moreover, the outcome in assay [5], in assay [6], in assay [7] and in assay [8] was inactive.
Consider `Cc1cc2nc(-c3ccc(C(=O)NC4CCN(Cc5ccccc5)CC4)s3)[nH]c2cc1C`, for which the growth inhibition is 82% (active) in assay [1] and 99% (active) in assay [4]. For the same compound, the inhibition is 33% in assay [2] and 1% in assay [3]. Further, the outcome in assay [5], in assay [6], in assay [7] and in assay [8] was inactive.
With `COc1cc(C(=O)N2CCOC(CCN3CCC[C@H]3C(=O)Nc3ccccc3)(c3ccc(Cl)c(Cl)c3)C2)cc(OC)c1OC` (some centres not stated), the growth inhibition in assay [1] is 88% (active); in assay [4] it was 98% (active). Besides, the inhibition in assay [2] was 3%; in assay [3], -2%. The outcome in assay [5], in assay [6], in assay [7] and in assay [8] was inactive.
`COc1ccc(C(=O)Nc2ccc(Cl)cc2C(=O)Nc2ccncc2)cc1`: the growth inhibition was 29% in assay [1] and 91% (active) in assay [4]. For the same compound, the inhibition was 7% in assay [2] and 1% in assay [3]. Further, the result in assay [5], in assay [6], in assay [7] and in assay [8] was inactive.
On to `O=C(/C=C/c1ccc(Cl)c(Cl)c1)NCCCCCCN1CCCN(C(=O)Nc2ccc(F)c(Cl)c2)CC1`, for which the values for the growth inhibition in assay [1] and in assay [4] were 1% and 98% (active), respectively. Further, the inhibition in assay [2] is 30%; in assay [3] it was 0%. In addition, the result in assay [5], in assay [6], in assay [7] and in assay [8] was inactive.
`COc1cc2c(cc1OC)C(C(=O)Nc1cc(OC)c(OC)c(OC)c1)C(c1ccc(SC)cc1)N(C)C2=O` (configuration not stated): the growth inhibition was 64% (active) in assay [1] and 97% (active) in assay [4]. Further, the figures for the inhibition in assay [2] and in assay [3] were 14% and 2%, respectively. In addition, the outcome in assay [5], in assay [6], in assay [7] and in assay [8] was inactive.
On to `O=C(C=Cc1cccc(F)c1)NC1CCC(CCN2CCc3ccc(-c4cnccn4)cc3CC2)CC1` (configuration not stated), for which the growth inhibition in assay [1] is 67% (active); in assay [4] it was 100% (active). Moreover, the inhibition in assay [2] is 51% (active); in assay [3], -1%. Further, the outcome in assay [5], in assay [6], in assay [7] and in assay [8] was inactive.
In the case of `CN(C(=O)C(C)(C)Oc1ccc(Cl)cc1)C1CCN(CCCCCNC(=O)/C=C/c2ccc(Cl)c(Cl)c2)CC1`, the results for the growth inhibition in assay [1] and in assay [4] were 26% and 96% (active), respectively. The figures for the inhibition in assay [2] and in assay [3] were 86% (active) and 0%, respectively. Besides, the result in assay [5], in assay [6], in assay [7] and in assay [8] was inactive.
In the case of `CC(=O)Oc1c(C(=O)C2CCC(C(C)(C)C)CC2)c(OC(C)=O)c2ccccc2c1OC(C)=O` (configuration not stated), the growth inhibition in assay [1] and in assay [4] was 96% (active) in each case. Besides, the inhibition in assay [2] was 9%; in assay [3], 2%. The outcome in assay [5], in assay [6], in assay [7] and in assay [8] was inactive.
In the case of `Cc1c(F)cc(C(=O)NC2CC2)cc1-c1ccc2c(cnn2S(=O)(=O)c2ccc(F)c(F)c2)c1`, the results for the growth inhibition in assay [1] and in assay [4] were 76% (active) and 91% (active), respectively. In addition, the inhibition is 49% in assay [2] and -2% in assay [3]. Moreover, the outcome in assay [5], in assay [6], in assay [7] and in assay [8] was inactive.
